Test [1] relates to Wnt5a (protein binding on small-molecule microarray). As to the kind of experiment: Wnt5a binders on small-molecule microarray, primary screen, biophysical, 635/667 nm fluorescence (AID 1142).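 Further: fluorescence read at 667 nm with signal to noise per printed feature.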 Conditions: 635 nm fluorescence, higher = more signal.
Test [2] in a line: cell viability in Huh7 cells, primary screen, cytotoxicity control for HCV replication inhibitor project, CellTiter-Glo luminescence, basal, 48 h (AID 1143).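 Further: Huh7 hepatoma cells carrying a hepatitis C replication reporter with no stimulus; test concentration not given here.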 As to conditions: Huh7 HCV replicon, higher = more signal, called active from +8 up or from −8 down.
The nature of test [3]: P. aeruginosa biofilm formation inhibitors, primary screen, PAO1 strain, BacTiter-Glo luminescence, LB-PBS (AID 1144). As to conditions: 12 h, higher = more signal.
A short description of test [4]: CREB reporter modulators without forskolin, primary screen, cell-based, PC12, CRE-LacZ reporter, unstimulated (AID 1145). As to conditions: no forskolin, luminescence, 4.5 h, higher = more signal, called active from +8 up or from −8 down.
Test [5] in a line: CREB reporter modulators under forskolin, primary screen, cell-based, PC12, CRE-LacZ reporter, forskolin-stimulated (AID 1146).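 Further: PC12 cells with 6xCRE LacZ reporter stimulated by forskolin 10 µM; beta-galactosidase reporter signal reflecting CREB driven transcription.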 As to conditions: luminescence, 4.5 h, higher = more signal, called active from +8 up or from −8 down.
The target of test [6] is Streptavidin (Streptomyces avidinii) (UniProt P22629). As to the kind of experiment: streptavidin binders on small-molecule microarray, primary screen, artefact control for SMM compound annotation, biophysical, 635/667 nm fluorescence (AID 1147).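 Further: signal reflects streptavidin binding to arrayed compounds as a control protein.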 Conditions: streptavidin binding, higher = more signal.
Test [7] can be described thus: small-molecule binders of probe aInhba, primary screen, biochemical, small-molecule microarray, 635/667 nm fluorescence (AID 1148).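 Further: score merges 667nm spot fluorescence with signal-to-noise for antibody binding to printed compounds.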 As to conditions: higher = more signal.
Test [8] concerns the target Torsin-1A (Homo sapiens) (UniProt O14656). As to the kind of experiment: torsin A binders from cell lysate, primary screen, small-molecule microarray, wild-type, 635/667 nm (AID 1149). As to conditions: COS7 hTOR1A-WT lysate, 635 nm fluorescence, higher = more signal.
Test [9] has the same target. As to the kind of experiment: small-molecule binders of mutant TOR1A in lysate, primary screen, cell lysate, small-molecule microarray, COS7 lysate, 635/667 nm fluorescence (AID 1150).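 Further: score pools 667 nm emission and signal to noise measuring lysate protein binding.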 Conditions: COS7 hTOR1A mutant lysate, 635 nm fluorescence, higher = more signal.
Test [10] concerns Sonic hedgehog protein (Shh). As to the kind of experiment: small-molecule binders of Shh protein, primary screen, biochemical, small-molecule microarray, 635/667 nm fluorescence (AID 1151).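 Further: Shh protein binding to compounds spotted on small-molecule microarray slides; score combines spot fluorescence intensity with signal-to-noise across triplicate slides.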 As to conditions: small-molecule microarray binding, 635 nm fluorescence; higher = more signal.
Test [11] is described as follows: E. coli DRC41 culture turbidity changes, primary screen, E. coli filamentation inducer project, strain DRC41, OD650, 48 h (AID 1152).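 Further: E. coli MC1000 strain DRC41 lacking acrAB efflux pump and sulA.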 Conditions: E. coli DRC41 (acrAB sulA), higher = more signal, called active from +8 up or from −8 down.
The nature of test [12]: small-molecule binders of probe aLefty1, primary screen, biochemical, small-molecule microarray, 635/667 nm fluorescence (AID 1153).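 Further: score merges spot fluorescence with signal-to-noise ratio from the scanned slide images.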 Conditions: higher = more signal.
Test [13] in a line: PSAC antagonists in infected red cells, primary screen, cell-based, P. falciparum Indochina, OD700, 1 h (AID 1154). As to conditions: P. falciparum Indochina infected RBC osmotic lysis, higher = more signal, called active from +8 up or from −8 down.
The nature of test [14]: PSAC antagonists in infected red cells, primary screen, cell-based, P. falciparum Indochina, OD700, 2 h (AID 1155).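 Further: lysis reports solute entry through the parasite surface anion channel PSAC; channel blockers reduce lysis of infected cells.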 As to conditions: P. falciparum Indochina infected erythrocytes, osmotic lysis OD700; higher = more signal, called active from +8 up or from −8 down.
A short description of test [15]: osmotic lysis modulators in infected erythrocytes, primary screen, PSAC antagonist project, cell-based, P. falciparum Indochina, OD700, 3 h (AID 1156). As to conditions: higher = more signal, called active from +8 up or from −8 down.
Test [16] can be described thus: PSAC antagonists in infected red cells, primary screen, cell-based, P. falciparum Indochina, OD700, 18 h (AID 1157). As to conditions: P. falciparum Indochina infected erythrocytes, osmotic lysis OD700, 18 h; higher = more signal, called active from +8 up or from −8 down.
Test [17] is described as follows: modulators of S6 phosphorylation in cells, primary screen, cell-based, A549, cytoblot, luminescence, serum-stimulated (AID 1158).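 Further: serum-stimulated A549 lung adenocarcinoma cells; signal is phosphorylated S6 detected by cytoblot immunostaining with HRP secondary.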 As to conditions: A549 phospho-S6 cytoblot, 5 h, higher = more signal.
In test [18] the target is NADPH oxidase 2 (Homo sapiens) (UniProt P04839). As to the kind of experiment: NOX2-dependent H2O2 signal modulators, primary screen, NOX inhibitor project, cell-based, HEK293-NOX2, PMA-stimulated, Amplex Red fluorescence (AID 1159). Further: test concentration not given here. As to conditions: 45 min, higher = more signal, called active from +8 up or from −8 down.
The target in test [19] is NADPH oxidase 4 (Homo sapiens) (UniProt Q9NPH5). As to the kind of experiment: NOX4-dependent H2O2 signal modulators, primary screen, NOX inhibitor project, cell-based, HEK293-NOX4, tetracycline-induced, Amplex Red fluorescence (AID 1160). As to conditions: 45 min, higher = more signal, called active from +8 up or from −8 down.
Test [20] concerns the target NADPH oxidase 5 (Homo sapiens) (UniProt Q96PH1). As to the kind of experiment: NOX5-dependent H2O2 signal modulators, primary screen, NOX inhibitor project, cell-based, HEK293-NOX5, Amplex Red fluorescence (AID 1161). As to conditions: HEK293-NOX5, ionomycin, 45 min, higher = more signal.

SMILES strings stand for the structures. The source made the active and inactive calls. Unless noted, how the calls were made is not given here.

The values that follow come from PubChem BioAssay.

Chain of Streptavidin (Streptomyces avidinii) (P22629 whole entry, looked up): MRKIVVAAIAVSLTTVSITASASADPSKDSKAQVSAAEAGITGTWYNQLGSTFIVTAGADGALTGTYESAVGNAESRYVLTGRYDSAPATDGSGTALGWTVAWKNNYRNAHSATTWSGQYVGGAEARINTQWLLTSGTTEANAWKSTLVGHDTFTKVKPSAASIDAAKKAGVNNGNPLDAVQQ
Chain of NADPH oxidase 5 (Homo sapiens) (Q96PH1 whole entry, looked up): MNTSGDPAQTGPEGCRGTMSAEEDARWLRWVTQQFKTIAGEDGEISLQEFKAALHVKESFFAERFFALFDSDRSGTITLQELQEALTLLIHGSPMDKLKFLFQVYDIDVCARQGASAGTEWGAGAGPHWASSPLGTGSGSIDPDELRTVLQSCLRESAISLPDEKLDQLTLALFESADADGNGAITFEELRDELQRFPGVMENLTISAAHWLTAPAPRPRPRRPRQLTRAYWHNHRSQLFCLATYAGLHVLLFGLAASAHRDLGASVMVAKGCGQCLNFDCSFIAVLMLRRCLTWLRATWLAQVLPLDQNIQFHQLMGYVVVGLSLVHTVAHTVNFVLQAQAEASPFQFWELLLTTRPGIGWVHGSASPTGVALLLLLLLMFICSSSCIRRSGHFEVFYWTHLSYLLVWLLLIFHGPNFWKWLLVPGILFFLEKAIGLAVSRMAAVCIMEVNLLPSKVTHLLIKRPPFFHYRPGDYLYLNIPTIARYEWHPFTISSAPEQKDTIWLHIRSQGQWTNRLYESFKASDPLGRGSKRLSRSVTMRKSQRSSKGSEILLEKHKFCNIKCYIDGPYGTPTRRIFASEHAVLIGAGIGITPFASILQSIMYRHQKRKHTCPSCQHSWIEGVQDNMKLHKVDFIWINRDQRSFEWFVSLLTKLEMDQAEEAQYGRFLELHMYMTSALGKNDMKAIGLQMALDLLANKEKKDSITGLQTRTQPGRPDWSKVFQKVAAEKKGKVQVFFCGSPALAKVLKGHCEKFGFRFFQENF
Chain of Torsin-1A (Homo sapiens) (O14656 whole entry, looked up): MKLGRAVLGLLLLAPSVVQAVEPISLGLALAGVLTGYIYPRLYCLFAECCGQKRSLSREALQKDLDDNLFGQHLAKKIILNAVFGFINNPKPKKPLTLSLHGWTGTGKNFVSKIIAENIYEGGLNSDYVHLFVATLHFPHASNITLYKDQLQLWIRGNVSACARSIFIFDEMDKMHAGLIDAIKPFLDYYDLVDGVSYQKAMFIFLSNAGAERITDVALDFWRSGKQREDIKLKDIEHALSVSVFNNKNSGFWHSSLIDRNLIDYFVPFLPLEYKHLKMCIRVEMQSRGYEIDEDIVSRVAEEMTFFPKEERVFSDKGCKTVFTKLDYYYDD
Chain of NADPH oxidase 2 (Homo sapiens) (P04839 whole entry, looked up): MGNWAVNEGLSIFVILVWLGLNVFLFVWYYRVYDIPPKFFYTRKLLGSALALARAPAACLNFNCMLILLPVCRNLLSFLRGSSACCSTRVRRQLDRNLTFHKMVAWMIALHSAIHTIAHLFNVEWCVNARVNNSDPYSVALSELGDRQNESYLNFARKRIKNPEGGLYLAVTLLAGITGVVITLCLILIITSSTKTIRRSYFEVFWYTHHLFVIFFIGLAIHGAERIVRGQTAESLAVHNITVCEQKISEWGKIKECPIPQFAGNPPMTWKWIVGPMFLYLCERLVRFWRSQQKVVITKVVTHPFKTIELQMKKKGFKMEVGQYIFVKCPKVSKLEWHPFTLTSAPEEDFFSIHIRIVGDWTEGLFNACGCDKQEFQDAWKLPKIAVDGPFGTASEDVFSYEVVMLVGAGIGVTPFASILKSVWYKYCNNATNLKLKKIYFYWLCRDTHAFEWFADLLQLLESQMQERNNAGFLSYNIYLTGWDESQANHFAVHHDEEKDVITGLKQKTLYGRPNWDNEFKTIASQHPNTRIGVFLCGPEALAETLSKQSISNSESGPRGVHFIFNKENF
Chain of NADPH oxidase 4 (Homo sapiens) (Q9NPH5 whole entry, looked up): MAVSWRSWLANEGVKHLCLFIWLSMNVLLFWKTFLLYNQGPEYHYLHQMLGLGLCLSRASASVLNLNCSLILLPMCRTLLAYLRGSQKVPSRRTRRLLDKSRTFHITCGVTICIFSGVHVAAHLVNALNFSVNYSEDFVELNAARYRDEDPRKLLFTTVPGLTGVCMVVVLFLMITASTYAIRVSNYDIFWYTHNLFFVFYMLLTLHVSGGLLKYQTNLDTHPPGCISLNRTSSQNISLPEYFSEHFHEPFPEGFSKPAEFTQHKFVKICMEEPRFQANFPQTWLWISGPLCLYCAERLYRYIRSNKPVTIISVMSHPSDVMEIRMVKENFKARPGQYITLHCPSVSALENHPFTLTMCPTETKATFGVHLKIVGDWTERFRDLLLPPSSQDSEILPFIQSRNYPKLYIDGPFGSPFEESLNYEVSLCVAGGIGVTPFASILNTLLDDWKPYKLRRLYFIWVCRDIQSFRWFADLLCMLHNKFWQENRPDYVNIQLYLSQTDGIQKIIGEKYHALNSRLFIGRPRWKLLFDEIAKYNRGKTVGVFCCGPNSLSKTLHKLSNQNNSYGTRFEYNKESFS

Regarding `CCc1cc2c(nc1CC)CCN(CCC(C)=NO[C@@H]1O[C@H](COC(C)=O)[C@@H](OC(C)=O)[C@H](OC(C)=O)[C@H]1OC(C)=O)C2`, the composite z-score in test [1] was 0.503; in test [6], 0.963; in [7], -0.089; in test [8], 0.439; in test [9] it was 0.495; in [10] it was 1.88. In test [12], the composite z-score is -0.0929. Besides, the z-score in test [2] was -1.9 (inactive); in [3], -1.19 (inactive); in [4], 4.05 (inactive); in test [5] it was -0.26 (inactive); in test [11] it was -1.13 (inactive); in test [13], -0.451 (inactive). In addition, the z-score in test [14] was -1.01 (inactive); in test [15], 1.42 (inactive); in test [16], -1.67 (inactive); in test [17], 1.83; in test [18], 0.0419 (inactive); in [19] it was 0.47 (inactive). Besides, the z-score in [20] was found to be 1.03.

Turning to `O=C(NN=C1C[C@@H](O)[C@@H](O)[C@@H]2[C@@H]3C(=O)N(c4ccc(F)cc4F)C(=O)[C@@H]3CC[C@H]12)OCc1ccccc1`, the composite z-score in test [1] is -0.0874; in [6], 0.727; in test [7], -0.101; in test [8] it was 0.671; in test [9], 1.13; in [10], -0.836. The same molecule registered a composite z-score in test [12] of 0.207. The z-score was -0.845 (inactive) in test [2]; 0.0604 (inactive) in test [3]; -0.299 (inactive) in [4]; 0.139 (inactive) in test [5]; 0.342 (inactive) in [11]; 10.1 (active) in [13]. Besides, the z-score in test [14] is 1.29 (inactive); in test [15], 0.497 (inactive); in test [16], 0.6 (inactive); in [17] it was -0.262; in test [18], 0.317 (inactive); in [19] it was 1.33 (inactive). Besides, in test [20], the z-score stood at 0.866.

Consider `COC(=O)[C@H](C)NC(=O)CCC1CC(OC(=O)NCc2cccc3ccccc23)CC2(CCCC(COC(=O)NCCc3ccccc3OC)O2)O1` (stereo not given in full), for which the composite z-score was 0.259 in test [1]; 0.759 in test [6]; -0.0361 in test [7]; 0.475 in [8]; 0.406 in [9]; 0.963 in test [10]. This molecule also came in with a composite z-score in [12] of -0.193. For the same molecule, the z-score was -0.701 (inactive) in [2]; 0.326 (inactive) in test [3]; 0.556 (inactive) in test [4]; 0.684 (inactive) in test [5]; -0.731 (inactive) in [11]; 7.29 (inactive) in test [13]. Moreover, the z-score in [14] was 1.37 (inactive); in test [15] it was -0.148 (inactive); in test [16], 0.494 (inactive); in test [17], -0.353; in test [18] it was -0.49 (inactive); in test [19], 0.357 (inactive). The z-score in test [20] stood at 0.512.

With `COc1cccc([C@H]2Oc3ccc(OC)cc3C(=NOCC[C@@H]3C=C[C@H](OC(C)=O)[C@@H](COC(C)=O)O3)[C@@H]2O)c1`, the composite z-score is 0.0377 in [1]; -0.112 in test [6]; -0.154 in test [7]; 0.186 in test [8]; 0.273 in test [9]; 0.509 in test [10]. Moreover, in test [12], the composite z-score is -0.18. In addition, the z-score was -0.0868 (inactive) in test [2]; 1.43 (inactive) in test [3]; 5.08 (inactive) in test [4]; 0.497 (inactive) in test [5]; -1.05 (inactive) in test [11]; 1.16 (inactive) in test [13]. The z-score is 0.236 (inactive) in [14]; -0.125 (inactive) in test [15]; 0.416 (inactive) in test [16]; -1.04 in test [17]; 0.511 (inactive) in test [18]; 1.03 (inactive) in test [19]. In addition, the z-score in test [20] is -0.14.
